Compound activity as filed in PubChem.
In the library only some 4% were active in any assay of this set; here they are far more common.
Rv3671c inh: inhibitors of M. tuberculosis serine protease Rv3671c. P9WHR9. inhibition, % at 5.96 µM. 320,000 compounds, 0.048% hits. AID 2606; in the data active means inhibition above about 38%;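 further: extracellular domain of Rv3671c used as enzyme; 0% = enzyme with DMSO and 100% = no enzyme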
Mtb betalactam: beta-lactam sensitization of Mtb H37Rv; M. tuberculosis H37Rv growth with meropenem, percent inhibition; inhibition, % at 25 µM; 330,000 compounds, 0.27% hits; call rule not given here;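 further: growth measured after seven days incubation then overnight dye step; 0% = bacteria only wells and 100% = bacteria with antibiotic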
FBA Mtb inh: Mtb fructose-bisphosphate aldolase inhibition; P9WQA3; purified M. tuberculosis FBA, fluorescence read-out; inhibition, % at 1 µM; 360,000 compounds, 2.3% hits; AID 588726;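 further: 0% = vehicle and 100% = reference inhibitor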
UGM FP inh: blocks M. tuberculosis UGM enzyme; P9WIQ1; purified UGM, fluorescence polarization probe displacement; inhibition, % at 10 µM; 320,000 compounds, 0.06% hits; in the data active means inhibition above about 10%, passing the limit was not always enough
Target sequence (P9WIQ1 whole entry, looked up): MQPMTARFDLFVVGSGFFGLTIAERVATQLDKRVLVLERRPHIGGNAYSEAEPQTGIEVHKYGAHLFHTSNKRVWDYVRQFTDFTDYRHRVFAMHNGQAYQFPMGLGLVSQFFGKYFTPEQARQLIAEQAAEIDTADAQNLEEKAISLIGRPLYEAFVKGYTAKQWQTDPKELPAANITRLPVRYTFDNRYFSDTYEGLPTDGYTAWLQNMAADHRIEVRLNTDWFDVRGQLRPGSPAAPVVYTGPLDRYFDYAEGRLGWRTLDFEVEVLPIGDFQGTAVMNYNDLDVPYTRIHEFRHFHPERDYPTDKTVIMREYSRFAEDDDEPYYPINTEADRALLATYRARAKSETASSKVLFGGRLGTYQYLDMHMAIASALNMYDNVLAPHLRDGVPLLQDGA
GDH-TPI counter-1: inhibits GDH-TPI coupling enzymes, artifact for Mtb FBA screen. 360,000 compounds, 1.2% hits. GDH-TPI coupled enzyme counterscreen, NADH absorbance. inhibition, % at 4.8 µM. AID 588335; in the data active means inhibition above about 30%;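 further: 0% = DMSO wells and 100% = wells lacking the enzyme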
RecA splice inh: blocks M. tuberculosis RecA intein splicing. P9WHJ3. cell-free RecA intein splicing, fluorescence. inhibition, % (concentration not given with the values). 290,000 compounds, 0.75% hits; in the data active means inhibition above about 30%;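 further: 0% = vehicle wells and 100% = reference inhibitor control wells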
Mtb FBA inh conf: Mtb FBA inhibition, confirmed | shares compounds with FBA Mtb inh | inhibition, % at 1 µM | 5,600 compounds, 78% hits | purified M. tuberculosis FBA, fluorescence read-out;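 further: 0% = vehicle wells and 100% = reference inhibitor wells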
GDH-TPI counter-2: counter-screen for M. tuberculosis FBA inhibitors: GDH-TPI coupled enzyme inhibition; shares compounds with FBA Mtb inh; GDH-TPI coupled enzyme counterscreen, fluorescence; inhibition, % at 1 µM; 5,600 compounds, 81% hits; in the data active means inhibition above about 10%
GDH-TPI DR: GDH-TPI dose response counter-screen for Mtb FBA; shares compounds with FBA Mtb inh; GDH-TPI coupled enzyme assay, fluorescence, artifact counterscreen; IC50, µM; 170 compounds, 79% hits; call rule not given here
* marks the source's active call; other numbers are inactive results; . = no result shown; + = active, no number. Unless noted, no stated cut-off is given here; in the data, active means inhibition above about 27%; inactive means the rest.

SMILES	Rv3671c inh	Mtb betalactam	FBA Mtb inh	UGM FP inh	GDH-TPI counter-1	RecA splice inh	Mtb FBA inh conf	GDH-TPI counter-2	others
CCc1ccc(C(O)c2ncc(-c3cccc4ccccc34)[nH]2)cc1 (stereo not given)	.	.	25	.	6	.	.	.
COc1ccc2nc3oc(C(=O)N4CCC5(CC4)OCCO5)cc3cc2c1	4	4	50*	1	13	1	187*	156*
COc1ccccc1Oc1coc2cc(O)ccc2c1=O	5	4	31*	2	24	-6	+	+
Cc1ccc(CNC(=O)c2ccccc2N)cc1	1	6	60*	-5	-10	0	80*	60*
CCCN(CCC)C(=O)c1cc2c(=O)n3cccc(C)c3nc2s1	0	5	30*	-4	24	-16	137*	98*
Cn1nc(-c2ccc(Cl)cc2)c2cc(C(=O)NCC3CCCO3)sc21 (stereo not given)	-16	57	63*	-1	7	4	81*	57*
COc1ccc(-c2oc3ncnc(NCCCN(C)C)c3c2-c2ccc(OC)cc2)cc1	2	63	46*	-3	16	-4	69*	72*
Cc1cc(OC(C)C(=O)NCCN2CCOCC2)c2c(C)c(C)c(=O)oc2c1 (stereo not given)	-8	4	51*	0	8	-1	116*	94*
Cc1ccc(-c2cc(C(=O)NCC(c3ccccc3)N(C)C)c3ccccc3n2)o1 (stereo not given)	-10	-11	71*	5	18	.	54*	46*
Cc1cccc(-c2cc3nc4c(c(N5CCCC(O)C5)n3n2)CCC4)c1 (stereo not given)	2	8	12	2	15	0	.	.
Cn1c(=O)c(-c2ccccc2)nn2c3ccccc3nc12	3	56	-1	3	14	-1	.	.
COc1cc2cc(C(c3nnnn3Cc3ccc(F)cc3)N3CCCCCC3)c(=O)[nH]c2cc1OC (stereo not given)	4	-8	49*	-1	22	-5	-2	-2
O=C(O)c1ccc(C(S(=O)(=O)c2ccccc2)S(=O)(=O)c2ccccc2)cc1	.	.	-3	.	4	.	.	.
CCOC(=O)N1CCN(C(=O)c2cnn3c(C(F)F)cc(-c4ccc(C)cc4)nc23)CC1	-4	-4	-1	-2	5	-3	.	.
COc1ccc(C(CNC(=O)c2cccc(S(=O)(=O)N3CCCCC3)c2)N2CCCC2)cc1 (stereo not given)	0	-8	4	-1	-5	.	.	.
CCc1nc(-c2cc3ccc(C)cc3[nH]c2=O)no1	-6	-15	30*	4	20	0	91*	82*
COc1cccc(OC)c1C(=O)NCc1ccco1	.	.	-1	.	1	.	.	.
Cc1cc(C)n(-c2nncn2/N=C/c2ccccc2F)n1	-3	-1	0	2	0	0	.	.
COc1ccc(C2Nc3ccccc3C(=O)N2NS(C)(=O)=O)cc1OC (stereo not given)	6	-2	25	0	5	-8	.	.
CC1(C)Oc2ccc3ccc(=O)oc3c2[C@H](O)[C@H]1O	-3	1	58*	1	18	.	69*	59*
CCC1(C)Cc2ccccc2-c2nc3n(c(=O)c21)CC(C(=O)O)S3 (stereo not given)	0	-18	39*	1	2	5	-2	-1
COC(=O)CCCC(=O)NCC1(N(C)Cc2ccccc2)Cc2ccccc2C1	-1	-5	1	1	6	2	.	.
CCCC1C2CN(C(C)C)CC=C2C(C#N)=C(N)C1(C#N)C#N (stereo not given)	8	-3	46*	13*	16	-100	26	29*
Cc1nc2c(=O)n(C)c(=O)n(C)c2nc1Cl	11	100	39*	-2	6	45*	63*	44*
CS(=O)(=O)c1ccc(Cl)c(NC(=O)c2ccc(-n3cncn3)c([N+](=O)[O-])c2)c1	.	.	1	.	15	.	.	.
